Drawing on paper PMC7862700, “An all-to-all approach to the identification of sequence-specific readers for epigenetic DNA modifications on cytosine”, this text covers binding signal for nine sequences.

Holding throughout (test): DAPPL (digital affinity profiling via proximity ligation, sequencing); 10 mM Tris-HCl pH 7.5, 50 mM NaCl, 1 mM DTT, 4% glycerol, room temperature, 30 min; GST-TFs on glutathione beads, 16-mer random dsDNA library, 0.1% formaldehyde crosslink after washing; high values mean tight binding
What all share (conditions): protein: recombinant; tags: N-terminal GST; dsDNA, one strand shown

For experiment [1], the target named is T1, ERF (Homo sapiens, UniProt P50548 1-548).
T1 sequence: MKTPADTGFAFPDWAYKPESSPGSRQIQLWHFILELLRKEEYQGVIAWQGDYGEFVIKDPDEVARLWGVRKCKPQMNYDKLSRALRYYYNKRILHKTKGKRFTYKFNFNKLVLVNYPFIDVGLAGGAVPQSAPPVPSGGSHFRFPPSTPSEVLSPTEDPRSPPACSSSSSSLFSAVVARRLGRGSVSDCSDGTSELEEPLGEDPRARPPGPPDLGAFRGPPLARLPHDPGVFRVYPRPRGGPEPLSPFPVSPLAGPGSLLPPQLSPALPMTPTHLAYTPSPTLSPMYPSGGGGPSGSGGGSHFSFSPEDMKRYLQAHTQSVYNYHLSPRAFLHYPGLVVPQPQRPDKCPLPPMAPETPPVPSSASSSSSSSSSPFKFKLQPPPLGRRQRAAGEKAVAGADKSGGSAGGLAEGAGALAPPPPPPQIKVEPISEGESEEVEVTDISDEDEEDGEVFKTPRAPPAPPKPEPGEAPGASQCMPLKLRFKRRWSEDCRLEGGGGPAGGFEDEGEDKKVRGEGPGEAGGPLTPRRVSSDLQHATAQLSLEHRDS
The essentials:
(§1)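 GST fusions of human transcription factors were expressed in yeast and captured with glutathione beads. Once given DNA barcodes and pooled alongside a tag-only sample, they were incubated for 30 min at room temperature with 200 nmole of a random double-stranded 16-mer DNA library in Tris/NaCl/DTT/glycerol buffer, then washed, crosslinked (0.1% formaldehyde), proximity-ligated, PCR-amplified and sequenced on an Illumina NextSeq500. The binding signal of each hexamer is its read frequency for a factor divided by its frequency for the tag-only sample.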

For experiment [2], the target named is T2, ETV3L (Homo sapiens, UniProt Q6ZN32 1-361).
T2 sequence: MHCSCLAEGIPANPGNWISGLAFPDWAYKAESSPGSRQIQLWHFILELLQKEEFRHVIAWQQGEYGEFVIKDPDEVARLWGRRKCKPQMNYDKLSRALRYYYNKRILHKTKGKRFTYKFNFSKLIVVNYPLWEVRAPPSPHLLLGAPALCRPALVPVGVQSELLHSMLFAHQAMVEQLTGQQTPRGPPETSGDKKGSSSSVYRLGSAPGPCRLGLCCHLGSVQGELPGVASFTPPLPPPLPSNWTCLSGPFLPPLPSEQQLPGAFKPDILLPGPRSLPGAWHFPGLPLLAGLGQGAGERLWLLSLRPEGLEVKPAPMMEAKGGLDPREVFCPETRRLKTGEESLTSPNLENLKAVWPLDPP
The gist of the method: as §1

Experiment [3] has as its target T3, ETS2 (Homo sapiens, UniProt P15036 1-469).
T3 sequence: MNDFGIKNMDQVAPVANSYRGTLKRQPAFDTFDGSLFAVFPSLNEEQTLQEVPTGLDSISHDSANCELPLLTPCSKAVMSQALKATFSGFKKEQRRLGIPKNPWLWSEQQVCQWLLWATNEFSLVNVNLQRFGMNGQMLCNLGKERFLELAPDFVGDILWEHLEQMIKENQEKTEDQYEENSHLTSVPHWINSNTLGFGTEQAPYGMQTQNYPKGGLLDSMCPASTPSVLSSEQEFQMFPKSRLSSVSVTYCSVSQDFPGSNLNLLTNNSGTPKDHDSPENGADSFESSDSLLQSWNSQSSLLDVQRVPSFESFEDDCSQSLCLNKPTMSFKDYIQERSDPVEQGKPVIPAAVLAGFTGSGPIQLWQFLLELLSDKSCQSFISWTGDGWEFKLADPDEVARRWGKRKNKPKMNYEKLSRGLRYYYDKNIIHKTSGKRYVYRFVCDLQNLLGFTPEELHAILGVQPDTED
The gist of the method:
as §1

Experiment [4] concerns the target T4, SPDEF (Homo sapiens, UniProt O95238 1-335).
T4 sequence: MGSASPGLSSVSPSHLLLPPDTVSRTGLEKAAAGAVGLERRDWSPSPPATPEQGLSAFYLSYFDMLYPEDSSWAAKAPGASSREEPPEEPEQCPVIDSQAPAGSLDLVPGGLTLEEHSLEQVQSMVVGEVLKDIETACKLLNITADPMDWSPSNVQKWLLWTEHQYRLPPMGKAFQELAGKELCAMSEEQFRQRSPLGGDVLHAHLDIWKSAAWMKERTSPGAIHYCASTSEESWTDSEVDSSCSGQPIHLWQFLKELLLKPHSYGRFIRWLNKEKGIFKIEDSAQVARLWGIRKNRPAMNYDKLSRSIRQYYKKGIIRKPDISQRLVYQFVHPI
The gist of the method: as §1

The target in experiment [5] is T5, ETV7 (Homo sapiens, UniProt Q9Y603 1-341).
T5 sequence: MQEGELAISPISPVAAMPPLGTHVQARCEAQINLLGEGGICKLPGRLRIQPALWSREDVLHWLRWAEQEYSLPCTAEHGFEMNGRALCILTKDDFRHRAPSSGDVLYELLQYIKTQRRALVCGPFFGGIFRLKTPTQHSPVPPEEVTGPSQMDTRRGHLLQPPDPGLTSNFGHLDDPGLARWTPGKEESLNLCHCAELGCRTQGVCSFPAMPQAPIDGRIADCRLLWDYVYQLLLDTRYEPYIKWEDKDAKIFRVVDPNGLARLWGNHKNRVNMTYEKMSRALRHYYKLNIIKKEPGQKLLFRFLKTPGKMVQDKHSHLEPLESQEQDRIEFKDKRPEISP
The essentials: as §1

The target in experiment [6] is T6, ELF5 (Homo sapiens, UniProt Q9UKW6-2 1-255).
T6 sequence: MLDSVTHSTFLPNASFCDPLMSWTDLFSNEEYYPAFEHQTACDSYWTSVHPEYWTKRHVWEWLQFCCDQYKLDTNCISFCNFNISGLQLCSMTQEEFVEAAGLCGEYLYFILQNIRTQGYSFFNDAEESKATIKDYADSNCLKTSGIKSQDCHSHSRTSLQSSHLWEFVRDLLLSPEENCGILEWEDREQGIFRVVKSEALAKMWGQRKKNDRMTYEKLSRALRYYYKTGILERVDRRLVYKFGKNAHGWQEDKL
The gist of the method: as §1

The target of experiment [7] is T7, ETV3 (Homo sapiens, UniProt P41162-2 1-143).
T7 sequence: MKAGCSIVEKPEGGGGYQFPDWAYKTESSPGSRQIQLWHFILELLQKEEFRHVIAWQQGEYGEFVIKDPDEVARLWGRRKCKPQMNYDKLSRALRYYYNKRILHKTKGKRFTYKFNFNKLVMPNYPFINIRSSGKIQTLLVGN
The gist of the method: as §1

The target in experiment [8] is ETV6 (Homo sapiens, UniProt P41212 1-452). The gist of the method: as §1
ETV6, sequence (P41212 whole entry): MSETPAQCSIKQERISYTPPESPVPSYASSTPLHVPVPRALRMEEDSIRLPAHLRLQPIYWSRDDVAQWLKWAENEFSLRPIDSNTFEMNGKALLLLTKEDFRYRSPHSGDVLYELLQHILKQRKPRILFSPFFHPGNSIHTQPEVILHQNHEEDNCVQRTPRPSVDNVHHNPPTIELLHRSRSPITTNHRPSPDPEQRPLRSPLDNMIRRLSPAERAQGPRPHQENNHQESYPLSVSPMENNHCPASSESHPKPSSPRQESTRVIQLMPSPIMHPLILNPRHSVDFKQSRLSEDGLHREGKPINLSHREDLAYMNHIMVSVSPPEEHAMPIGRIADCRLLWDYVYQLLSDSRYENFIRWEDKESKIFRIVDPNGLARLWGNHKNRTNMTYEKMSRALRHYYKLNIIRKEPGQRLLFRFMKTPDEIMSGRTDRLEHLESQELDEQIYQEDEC

For the sequence ATTATC, the binding signal is 1.36 fold enrichment (6-mer frequency, TF over GST control) in experiment [1]; 1.39 fold enrichment (6-mer frequency, TF over GST control) in experiment [2]; 1.29 fold enrichment (6-mer frequency, TF over GST control) in experiment [3]; 1.34 fold enrichment (6-mer frequency, TF over GST control) in experiment [4]; 1.18 fold enrichment (6-mer frequency, TF over GST control) in experiment [5]; 1.31 fold enrichment (6-mer frequency, TF over GST control) in experiment [6]. Also, the binding signal in experiment [7] was 1.37 fold enrichment (6-mer frequency, TF over GST control); in experiment [8] it was 1.29 fold enrichment (6-mer frequency, TF over GST control).

As to TAACGG, the binding signal is 1.04 fold enrichment (6-mer frequency, TF over GST control) in experiment [1]; 1.04 fold enrichment (6-mer frequency, TF over GST control) in experiment [2]; 1.1 fold enrichment (6-mer frequency, TF over GST control) in experiment [3]; 1.1 fold enrichment (6-mer frequency, TF over GST control) in experiment [4]; 1.06 fold enrichment (6-mer frequency, TF over GST control) in experiment [5]; 1.07 fold enrichment (6-mer frequency, TF over GST control) in experiment [6]. The binding signal in experiment [7] was 1.1 fold enrichment (6-mer frequency, TF over GST control); in experiment [8], 1.14 fold enrichment (6-mer frequency, TF over GST control).

Regarding ATATTG, the binding signal in experiment [1] was 1.31 fold enrichment (6-mer frequency, TF over GST control); in experiment [2], 1.41 fold enrichment (6-mer frequency, TF over GST control); in experiment [3] it was 1.36 fold enrichment (6-mer frequency, TF over GST control); in experiment [4] it was 1.43 fold enrichment (6-mer frequency, TF over GST control); in experiment [5] it was 1.33 fold enrichment (6-mer frequency, TF over GST control); in experiment [6], 1.34 fold enrichment (6-mer frequency, TF over GST control). The binding signal in experiment [7] is 1.35 fold enrichment (6-mer frequency, TF over GST control); in experiment [8], 1.42 fold enrichment (6-mer frequency, TF over GST control).

For TCGATG, the binding signal in experiment [1] was 1.08 fold enrichment (6-mer frequency, TF over GST control); in experiment [2], 1.15 fold enrichment (6-mer frequency, TF over GST control); in experiment [3], 1.03 fold enrichment (6-mer frequency, TF over GST control); in experiment [4], 1.07 fold enrichment (6-mer frequency, TF over GST control); in experiment [5] it was 1.17 fold enrichment (6-mer frequency, TF over GST control); in experiment [6], 1.07 fold enrichment (6-mer frequency, TF over GST control). Besides, the binding signal is 1.1 fold enrichment (6-mer frequency, TF over GST control) in experiment [7] and 1.09 fold enrichment (6-mer frequency, TF over GST control) in experiment [8].

For GAATAC, the binding signal in experiment [1] was 1.11 fold enrichment (6-mer frequency, TF over GST control); in experiment [2] it was 1.01 fold enrichment (6-mer frequency, TF over GST control); in experiment [3] it was 1.02 fold enrichment (6-mer frequency, TF over GST control); in experiment [4] it was 1 fold enrichment (6-mer frequency, TF over GST control); in experiment [5], 1.01 fold enrichment (6-mer frequency, TF over GST control); in experiment [6], 1.03 fold enrichment (6-mer frequency, TF over GST control). The binding signal in experiment [7] is 1.07 fold enrichment (6-mer frequency, TF over GST control); in experiment [8], 1.03 fold enrichment (6-mer frequency, TF over GST control).

Regarding AAACTT, the binding signal in experiment [1] was 1.36 fold enrichment (6-mer frequency, TF over GST control); in experiment [2], 1.24 fold enrichment (6-mer frequency, TF over GST control); in experiment [3] it was 1.32 fold enrichment (6-mer frequency, TF over GST control); in experiment [4] it was 1.1 fold enrichment (6-mer frequency, TF over GST control); in experiment [5], 1.22 fold enrichment (6-mer frequency, TF over GST control); in experiment [6] it was 1.43 fold enrichment (6-mer frequency, TF over GST control). The binding signal in experiment [7] is 1.34 fold enrichment (6-mer frequency, TF over GST control); in experiment [8], 1.29 fold enrichment (6-mer frequency, TF over GST control).

With TGACTC, the binding signal in experiment [1] is 1.21 fold enrichment (6-mer frequency, TF over GST control); in experiment [2] it was 1.21 fold enrichment (6-mer frequency, TF over GST control); in experiment [3] it was 1.38 fold enrichment (6-mer frequency, TF over GST control); in experiment [4], 1.27 fold enrichment (6-mer frequency, TF over GST control); in experiment [5] it was 1.41 fold enrichment (6-mer frequency, TF over GST control); in experiment [6], 1.28 fold enrichment (6-mer frequency, TF over GST control). Also, the binding signal is 1.32 fold enrichment (6-mer frequency, TF over GST control) in experiment [7] and 1.28 fold enrichment (6-mer frequency, TF over GST control) in experiment [8].

In the case of TAAATA, the binding signal in experiment [1] was 1.21 fold enrichment (6-mer frequency, TF over GST control); in experiment [2], 1.27 fold enrichment (6-mer frequency, TF over GST control); in experiment [3] it was 1.27 fold enrichment (6-mer frequency, TF over GST control); in experiment [4], 1.15 fold enrichment (6-mer frequency, TF over GST control); in experiment [5], 1.31 fold enrichment (6-mer frequency, TF over GST control); in experiment [6], 1.16 fold enrichment (6-mer frequency, TF over GST control). The binding signal in experiment [7] was 1.28 fold enrichment (6-mer frequency, TF over GST control); in experiment [8], 1.32 fold enrichment (6-mer frequency, TF over GST control).

On to CACTGC, for which the binding signal is 1.38 fold enrichment (6-mer frequency, TF over GST control) in experiment [1]; 1.59 fold enrichment (6-mer frequency, TF over GST control) in experiment [2]; 1.4 fold enrichment (6-mer frequency, TF over GST control) in experiment [3]; 1.42 fold enrichment (6-mer frequency, TF over GST control) in experiment [4]; 1.42 fold enrichment (6-mer frequency, TF over GST control) in experiment [5]; 1.23 fold enrichment (6-mer frequency, TF over GST control) in experiment [6]. For the same sequence, the binding signal in experiment [7] is 1.26 fold enrichment (6-mer frequency, TF over GST control); in experiment [8], 1.41 fold enrichment (6-mer frequency, TF over GST control).
